Assays:
Test in all cases: DAPPL (digital affinity profiling via proximity ligation, sequencing); 10 mM Tris-HCl pH 7.5, 50 mM NaCl, 1 mM DTT, 4% glycerol, room temperature, 30 min; GST-TFs on glutathione beads, 16-mer random dsDNA library, 0.1% formaldehyde crosslink after washing; high values mean tight binding
Details in all cases: protein: recombinant; tags: N-terminal GST; dsDNA, one strand shown
FLI1 = molecular target: T1, FLI1 (Homo sapiens, UniProt Q01543 1-452)
T1 sequence: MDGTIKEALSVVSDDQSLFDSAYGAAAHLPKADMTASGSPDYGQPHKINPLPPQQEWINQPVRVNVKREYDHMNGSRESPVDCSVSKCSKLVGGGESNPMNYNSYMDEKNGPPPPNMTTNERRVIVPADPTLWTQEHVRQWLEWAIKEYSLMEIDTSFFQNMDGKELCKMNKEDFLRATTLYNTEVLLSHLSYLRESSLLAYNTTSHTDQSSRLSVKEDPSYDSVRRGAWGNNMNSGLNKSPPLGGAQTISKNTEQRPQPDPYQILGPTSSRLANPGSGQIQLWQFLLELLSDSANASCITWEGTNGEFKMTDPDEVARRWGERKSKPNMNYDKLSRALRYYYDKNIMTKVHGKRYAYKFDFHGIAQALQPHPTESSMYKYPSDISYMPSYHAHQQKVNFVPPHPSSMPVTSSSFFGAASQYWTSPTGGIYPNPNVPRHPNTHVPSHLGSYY
Outline: (§1)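 Each value of binding signal is a hexamer's read frequency for a factor divided by the same hexamer's frequency in the tag-only sample. Barcoded, bead-captured GST fusions of human transcription factors made in yeast were pooled with that sample and incubated with 200 nmole of a random double-stranded 16-mer DNA library in Tris/NaCl/DTT/glycerol buffer at room temperature for 30 min. Washing, 0.1% formaldehyde crosslinking, proximity ligation, PCR and Illumina NextSeq500 sequencing followed.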

ELK1 = molecular target: T2, ELK1 (Homo sapiens, UniProt P19419 1-428)
T2 sequence: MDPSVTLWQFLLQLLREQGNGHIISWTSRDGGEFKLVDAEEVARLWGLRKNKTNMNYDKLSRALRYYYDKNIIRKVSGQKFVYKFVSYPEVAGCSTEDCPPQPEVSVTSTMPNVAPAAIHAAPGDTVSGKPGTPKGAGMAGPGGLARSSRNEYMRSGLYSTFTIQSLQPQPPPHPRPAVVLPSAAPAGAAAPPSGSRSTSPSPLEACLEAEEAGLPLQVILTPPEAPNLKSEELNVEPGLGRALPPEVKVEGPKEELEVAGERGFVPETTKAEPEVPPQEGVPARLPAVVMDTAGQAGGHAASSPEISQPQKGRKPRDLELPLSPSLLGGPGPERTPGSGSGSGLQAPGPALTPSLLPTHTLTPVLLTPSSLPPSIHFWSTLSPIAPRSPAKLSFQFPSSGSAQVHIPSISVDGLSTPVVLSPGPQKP
Outline: as §1

GABPA = molecular target: T3, GABPA (Homo sapiens, UniProt Q06546 1-454)
T3 sequence: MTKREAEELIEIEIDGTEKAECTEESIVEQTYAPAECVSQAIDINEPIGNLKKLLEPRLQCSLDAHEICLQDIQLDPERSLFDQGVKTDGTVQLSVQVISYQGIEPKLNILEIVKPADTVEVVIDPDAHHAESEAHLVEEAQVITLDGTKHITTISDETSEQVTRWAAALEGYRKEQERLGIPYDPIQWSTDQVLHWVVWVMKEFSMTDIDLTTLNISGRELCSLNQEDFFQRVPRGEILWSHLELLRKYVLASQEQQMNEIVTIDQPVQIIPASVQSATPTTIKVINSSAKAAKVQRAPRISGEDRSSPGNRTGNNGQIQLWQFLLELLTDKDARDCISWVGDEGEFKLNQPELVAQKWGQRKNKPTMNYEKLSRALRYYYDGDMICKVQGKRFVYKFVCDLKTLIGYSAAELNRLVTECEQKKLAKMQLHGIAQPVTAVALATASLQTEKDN
Outline: as §1

ERG = molecular target: T4, ERG (Homo sapiens, UniProt P11308 1-479)
T4 sequence: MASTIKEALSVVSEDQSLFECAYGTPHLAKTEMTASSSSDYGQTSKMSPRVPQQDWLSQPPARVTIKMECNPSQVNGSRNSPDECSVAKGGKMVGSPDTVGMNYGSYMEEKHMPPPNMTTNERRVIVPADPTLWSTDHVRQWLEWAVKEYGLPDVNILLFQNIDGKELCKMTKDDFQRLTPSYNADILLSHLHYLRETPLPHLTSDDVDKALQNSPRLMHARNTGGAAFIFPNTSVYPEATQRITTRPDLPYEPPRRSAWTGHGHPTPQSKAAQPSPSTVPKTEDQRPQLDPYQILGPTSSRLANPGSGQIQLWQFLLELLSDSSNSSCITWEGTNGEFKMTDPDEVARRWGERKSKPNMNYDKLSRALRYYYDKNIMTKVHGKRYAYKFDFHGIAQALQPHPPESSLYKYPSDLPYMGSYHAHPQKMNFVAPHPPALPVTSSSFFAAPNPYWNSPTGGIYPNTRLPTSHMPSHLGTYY
Outline: as §1

ELF1 = ELF1 (Homo sapiens, UniProt P32519 1-619)
ELF1, sequence (P32519 whole entry): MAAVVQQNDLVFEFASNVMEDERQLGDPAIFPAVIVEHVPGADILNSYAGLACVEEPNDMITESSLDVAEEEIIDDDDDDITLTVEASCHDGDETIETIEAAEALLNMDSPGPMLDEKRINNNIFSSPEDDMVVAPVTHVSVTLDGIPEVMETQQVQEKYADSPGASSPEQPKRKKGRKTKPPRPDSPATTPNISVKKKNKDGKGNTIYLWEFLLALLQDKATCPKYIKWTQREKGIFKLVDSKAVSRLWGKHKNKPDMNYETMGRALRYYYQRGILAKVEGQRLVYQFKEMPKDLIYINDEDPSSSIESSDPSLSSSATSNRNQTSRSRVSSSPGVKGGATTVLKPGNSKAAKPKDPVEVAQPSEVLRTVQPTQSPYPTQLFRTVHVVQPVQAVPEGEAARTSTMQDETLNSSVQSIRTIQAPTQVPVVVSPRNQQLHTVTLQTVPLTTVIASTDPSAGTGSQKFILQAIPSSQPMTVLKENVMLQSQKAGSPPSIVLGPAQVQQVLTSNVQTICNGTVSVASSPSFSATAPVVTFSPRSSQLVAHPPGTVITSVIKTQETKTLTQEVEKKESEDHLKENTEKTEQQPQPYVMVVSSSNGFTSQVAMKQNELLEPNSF
Outline: as §1

EHF = molecular target: T5, EHF (Homo sapiens, UniProt Q9NZC4 1-300)
T5 sequence: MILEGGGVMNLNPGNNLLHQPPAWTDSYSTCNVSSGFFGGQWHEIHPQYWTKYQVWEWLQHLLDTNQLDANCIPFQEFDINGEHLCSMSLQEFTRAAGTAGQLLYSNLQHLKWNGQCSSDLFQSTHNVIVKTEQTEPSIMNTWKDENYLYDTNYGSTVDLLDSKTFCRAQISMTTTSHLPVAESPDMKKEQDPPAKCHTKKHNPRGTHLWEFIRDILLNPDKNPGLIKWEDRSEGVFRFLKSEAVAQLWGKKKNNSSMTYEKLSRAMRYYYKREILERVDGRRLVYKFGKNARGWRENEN
Outline: as §1

SPI1 = SPI1 (Homo sapiens, UniProt P17947 1-270)
Outline: as §1

SPIB = SPIB (Homo sapiens, UniProt Q01892 1-262)
SPIB, sequence (Q01892 whole entry): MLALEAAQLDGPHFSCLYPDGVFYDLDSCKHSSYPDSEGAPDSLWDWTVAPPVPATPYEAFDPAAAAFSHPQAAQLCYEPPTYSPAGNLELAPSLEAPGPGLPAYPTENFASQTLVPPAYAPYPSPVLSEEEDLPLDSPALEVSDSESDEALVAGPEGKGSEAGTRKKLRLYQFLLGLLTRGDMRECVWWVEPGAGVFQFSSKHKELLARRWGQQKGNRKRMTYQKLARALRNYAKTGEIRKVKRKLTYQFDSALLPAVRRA
Outline: as §1

ELK3 = molecular target: T6, ELK3 (Homo sapiens, UniProt P41970 1-407)
T6 sequence: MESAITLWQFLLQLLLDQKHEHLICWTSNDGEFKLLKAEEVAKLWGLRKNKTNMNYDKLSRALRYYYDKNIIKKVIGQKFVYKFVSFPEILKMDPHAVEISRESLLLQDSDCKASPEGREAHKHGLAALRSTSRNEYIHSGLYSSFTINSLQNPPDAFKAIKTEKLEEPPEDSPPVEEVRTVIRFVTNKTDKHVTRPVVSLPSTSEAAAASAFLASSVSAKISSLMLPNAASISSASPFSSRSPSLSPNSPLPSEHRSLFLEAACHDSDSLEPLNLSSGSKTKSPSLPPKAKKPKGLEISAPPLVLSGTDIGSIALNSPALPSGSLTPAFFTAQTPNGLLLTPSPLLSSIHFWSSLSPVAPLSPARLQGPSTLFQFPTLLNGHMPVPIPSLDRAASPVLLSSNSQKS
Outline: as §1

Sequence	binding signal (FLI1)	binding signal (ELK1)	binding signal (GABPA)	binding signal (ERG)	binding signal (ELF1)	binding signal (EHF)	binding signal (SPI1)	binding signal (SPIB)	binding signal (ELK3)
CCTTAT	1.53 fold enrichment (6-mer frequency, TF over GST control)	1.34 fold enrichment (6-mer frequency, TF over GST control)	1.48 fold enrichment (6-mer frequency, TF over GST control)	1.45 fold enrichment (6-mer frequency, TF over GST control)	1.39 fold enrichment (6-mer frequency, TF over GST control)	1.57 fold enrichment (6-mer frequency, TF over GST control)	1.6 fold enrichment (6-mer frequency, TF over GST control)	1.49 fold enrichment (6-mer frequency, TF over GST control)	1.28 fold enrichment (6-mer frequency, TF over GST control)
TAACGG	1.1 fold enrichment (6-mer frequency, TF over GST control)	1.18 fold enrichment (6-mer frequency, TF over GST control)	1.03 fold enrichment (6-mer frequency, TF over GST control)	1.08 fold enrichment (6-mer frequency, TF over GST control)	1.03 fold enrichment (6-mer frequency, TF over GST control)	1.14 fold enrichment (6-mer frequency, TF over GST control)	1.21 fold enrichment (6-mer frequency, TF over GST control)	1.13 fold enrichment (6-mer frequency, TF over GST control)	1.03 fold enrichment (6-mer frequency, TF over GST control)
AAAGAA	1.18 fold enrichment (6-mer frequency, TF over GST control)	1.24 fold enrichment (6-mer frequency, TF over GST control)	1.23 fold enrichment (6-mer frequency, TF over GST control)	1.27 fold enrichment (6-mer frequency, TF over GST control)	1.28 fold enrichment (6-mer frequency, TF over GST control)	1.32 fold enrichment (6-mer frequency, TF over GST control)	1.32 fold enrichment (6-mer frequency, TF over GST control)	1.24 fold enrichment (6-mer frequency, TF over GST control)	1.3 fold enrichment (6-mer frequency, TF over GST control)
AAGATA	1.07 fold enrichment (6-mer frequency, TF over GST control)	1.15 fold enrichment (6-mer frequency, TF over GST control)	1.14 fold enrichment (6-mer frequency, TF over GST control)	1.17 fold enrichment (6-mer frequency, TF over GST control)	1.14 fold enrichment (6-mer frequency, TF over GST control)	1.18 fold enrichment (6-mer frequency, TF over GST control)	1.08 fold enrichment (6-mer frequency, TF over GST control)	1.12 fold enrichment (6-mer frequency, TF over GST control)	1.23 fold enrichment (6-mer frequency, TF over GST control)
TCCACG	1.09 fold enrichment (6-mer frequency, TF over GST control)	1.08 fold enrichment (6-mer frequency, TF over GST control)	1.2 fold enrichment (6-mer frequency, TF over GST control)	1.09 fold enrichment (6-mer frequency, TF over GST control)	1.09 fold enrichment (6-mer frequency, TF over GST control)	1.06 fold enrichment (6-mer frequency, TF over GST control)	1.06 fold enrichment (6-mer frequency, TF over GST control)	1.11 fold enrichment (6-mer frequency, TF over GST control)	1.14 fold enrichment (6-mer frequency, TF over GST control)
TTTTAG	1.2 fold enrichment (6-mer frequency, TF over GST control)	1.07 fold enrichment (6-mer frequency, TF over GST control)	1.19 fold enrichment (6-mer frequency, TF over GST control)	1.19 fold enrichment (6-mer frequency, TF over GST control)	1.21 fold enrichment (6-mer frequency, TF over GST control)	1.12 fold enrichment (6-mer frequency, TF over GST control)	1.15 fold enrichment (6-mer frequency, TF over GST control)	1.3 fold enrichment (6-mer frequency, TF over GST control)	1.16 fold enrichment (6-mer frequency, TF over GST control)
TGGTGT	1.28 fold enrichment (6-mer frequency, TF over GST control)	1.18 fold enrichment (6-mer frequency, TF over GST control)	1.35 fold enrichment (6-mer frequency, TF over GST control)	1.33 fold enrichment (6-mer frequency, TF over GST control)	1.33 fold enrichment (6-mer frequency, TF over GST control)	1.31 fold enrichment (6-mer frequency, TF over GST control)	1.23 fold enrichment (6-mer frequency, TF over GST control)	1.18 fold enrichment (6-mer frequency, TF over GST control)	1.4 fold enrichment (6-mer frequency, TF over GST control)
TGGACA	1.06 fold enrichment (6-mer frequency, TF over GST control)	1.07 fold enrichment (6-mer frequency, TF over GST control)	1.11 fold enrichment (6-mer frequency, TF over GST control)	1.05 fold enrichment (6-mer frequency, TF over GST control)	1.15 fold enrichment (6-mer frequency, TF over GST control)	1.05 fold enrichment (6-mer frequency, TF over GST control)	1.03 fold enrichment (6-mer frequency, TF over GST control)	1.08 fold enrichment (6-mer frequency, TF over GST control)	1.07 fold enrichment (6-mer frequency, TF over GST control)

From paper PMC7862700, “An all-to-all approach to the identification of sequence-specific readers for epigenetic DNA modifications on cytosine”
